# Screening data: PubChem BioAssay, National Center for Advancing Translational Sciences (NCATS)
# Shown is part of a subset that was picked to be rich in hits.
# KDM5B inh: KDM5B demethylase inhibition; Q9UGL1; KDM5B demethylase, FDH-coupled NADH fluorescence (FDH is formaldehyde dehydrogenase); Potency, µM (series often up to 57.7 µM), hits mostly inhibitors; hit rate 2.6% among 220,000; AID 1347165; active = well fitted inhibition curve with a large enough effect; also: nearly all actives have a fitted effect of over 70% in size
#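 Compound dilutions met 200 nM (final) KDM5BΔAP for 10 min at room temperature before substrate addition. The substrate mix held 12.5 µM H3K4me3 with cofactors 25 µM α-ketoglutarate and 50 µM Fe²⁺. NADH signal gain over 30 min defined activity.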
# A number is an active result; n = inactive.
SMILES,KDM5B inh
COc1ccc(CN2CCOc3nc(-c4cc(F)cc(F)c4)ncc3C2=O)cc1,n
COCCS(=O)(=O)c1ccc(C(=O)N(C)C)cc1,n
CN(C)c1cccc(C(=O)N2CCN(c3cc(-c4ccc(Cl)cc4)[nH]n3)CC2)c1,32µM
N#Cc1ccc(C(=O)N2CCC3(CC2)CN(c2ccncn2)CC3CO)cc1 (stereo unspecified),n
O=C(N[C@H]1CCN2C(=O)c3cc(-c4ccccc4)ccc3NC(=O)[C@H]12)c1cnccn1,n
Cn1cc(-c2ccccc2)cc1C(=O)NCc1cccs1,n
CCC1CCC(=NNC(=O)Cc2cccc3ccccc23)CC1 (stereo unspecified),n
Cc1cccc(Cn2c(SCCc3ccccc3)nc3c2c(=O)[nH]c(=O)n3C)c1,n
NC1CC(c2cc(N3CCC(OCc4ccccc4)CC3)ncn2)C1 (stereo unspecified),n
COCCCNC(=O)CSc1cc(C)ccc1C,n
CN(C)C(=O)c1ccc(NC(=O)CSc2ccc(F)cc2)cc1,n
CCc1ccc(NC(=O)Cn2ccn(-c3ccc(OC)c(OC)c3)c(=O)c2=O)cc1,n
O=S(=O)(NCc1ccc(N2CCOCC2)nc1)c1cc(C(F)(F)F)cc(C(F)(F)F)c1,n
O=C(Cn1nc2n(c1=O)CCCCC2)Nc1ccc2c(c1)OCO2,n
O=C(CCC1CCCN(Cc2cccnc2)C1)Nc1ccccc1F (stereo unspecified),n
Cc1ccc(CN2CCc3nc(C(=O)Nc4ccc(Cl)cc4)oc3CC2)cc1,35µM
Cc1ccc2c(CN3CCN(C)CC3)cc(=O)oc2c1,n
Cc1ccc(-c2nc3cnccn3c2NCCC(=O)NCc2ccco2)cc1,28µM
COc1cccc(C(N)=O)c1OCc1ccc(SC)cc1,n
COc1ccc(C(O)(CN)C(F)(F)F)cc1OC (stereo unspecified),n
CCOC(=O)CNC(=O)NCC(=O)N1CCc2ccccc21,n
COCc1ccc2c(c1)c(OC(C)(C)C(=O)Nc1cc(C)nn1C)nn2Cc1ccccc1,n
Cc1ccc(-c2c(C(N)=O)c(C)nc3sc4c(c23)CCC4)cc1,n
CC(C)(C)CC(=O)Nc1nc2c(s1)C[C@@H]1[C@](C)(CO)[C@H](O)CC[C@@]1(C)[C@@H]2CC(=O)NCc1ccccc1,n
COC(=O)[C@@H](Cc1c[nH]c2ccccc12)NC(=O)[C@@H]1CN(C(=O)c2cccnc2)CCN1C(=O)NC(C)C,n
SMILES,KDM5B inh
CCCCNS(=O)(=O)c1cc(-c2n[nH]c(=O)c3ccccc23)ccc1C,n
COCc1cc(=O)n(CC(=O)Nc2cc(OC)ccc2OC)c(N2CCOCC2)n1,n
COc1ccc(-c2cc(-c3cnn(C)c3)cn3cncc23)cc1,35µM
O=C(Nc1ccc(OC(F)F)cc1)c1cc2ccccc2[nH]1,n
COc1ccc(Cc2nc3nccc(-c4ccncc4)n3n2)cc1,n
Cc1cccc(-c2ocnc2C(=O)Nc2ccc3c(c2)OCCO3)c1,n
CCCCNC(=O)c1cc2cc(Cl)ccc2[nH]1,n
Cc1ccc([S+](=O)([O-])N2CCN(c3nc4ncccc4o3)CC2)cc1,n
Cc1ccc(NC(=O)C2CC(=O)N(c3n[nH]c4cccc(F)c34)C2)cc1 (stereo unspecified),20µM
CC(C)(Oc1nn(Cc2cccc(Cl)c2)c2ccccc12)C(=O)NCC[S+](C)(=O)[O-],n
OC(COc1ccccc1F)CN(Cc1ccccc1)CC(O)COc1ccccc1F (stereo unspecified),n
N#Cc1ccccc1COC(=O)c1ccc(CO)cc1,n
COc1ccc(-c2cc(N3CCCC(NC(=O)c4cccc5[nH]ccc45)C3)n[nH]2)cc1 (stereo unspecified),25µM
COc1ccc(NC(=O)c2cnc3c(c2)N(C(=O)CCc2ccccc2)CCC3)cn1,n
O=C(NC1CCCCCC1)c1ccc2c(Cl)c3c(nc2c1)CCC3,n
COc1cccc(CNC(=O)c2ccc3c(c2)NC(=O)CS3)c1,n
CCn1ccc(C(=O)N2CCCC3(C2)Nc2cccnc2NC3=NCc2ccccc2)n1 (stereo unspecified),28µM
OC1(CN2CCCCC2)CCN(Cc2ccc(C(F)(F)F)cc2F)C1 (stereo unspecified),n
O=c1c2nc(Nc3cccnc3)ccc2ncn1-c1ccc(F)cc1F,n
CC(=O)N1CCN(c2cc(-c3noc([C@@H]4CCCN4Cc4ccc(N(C)C)cc4)n3)ccn2)CC1,28µM
COc1ccc(-c2nnc3ccc(Nc4cccc(OC)c4)nn23)nc1,n
CC(=O)N1CC(CO)C2(CCN(C(=O)c3cccc(C#N)c3)CC2)C1 (stereo unspecified),n
N#CC1(C(N)=O)C(c2ccccc2)CC(=O)CC1c1ccccc1 (stereo unspecified),n
COc1ccccc1-c1noc(CSc2nc(C)c(C)n2C2CCCCC2)n1,n
Cc1ccc(CNS(=O)(=O)c2cc(-c3cc(C(F)(F)F)on3)ccc2C)cc1,n
SMILES,KDM5B inh
CCCCC(=O)Nc1c(S(=O)(=O)c2ccc(F)cc2)c(C)c(C)n1CCOC,n
COc1ccc(CN2C[C@H](O)C[C@H]2c2nc(-c3ccc(OC)cc3)no2)cc1,n
CC(C)C(=O)N1CC(=O)N(C2CCCCC2)CC(OCc2ccccc2)C1 (stereo unspecified),n
COc1cc(SC)ccc1C(=O)N[C@H]1C[C@H]2C(=O)Nc3ccc(-c4ccc5c(c4)OCO5)cc3C(=O)N2C1,32µM
O=C(C1CCCCC1)N(Cc1cccnc1)c1nc2c(Cl)cccc2s1,n
CCn1cc(-c2ccncc2)cc1C(=O)N1CCOCC1,n
Cc1ccsc1CNC(=O)c1cnccn1,n
O=C(c1ccncc1)N1CCC(N2CC3CC(C2)[C@H]2CCCC(=O)N2C3)CC1 (stereo partly specified),18µM
O=C(Nc1ccccn1)C1CCN(c2nc3ccccc3o2)CC1,n
c1cc(-c2noc([C@@H]3CCCN3Cc3ncc[nH]3)n2)cc(N2CCCC2)n1,40µM
Cc1ccccc1-c1cnc2[nH]cc(CC(=O)NC3CC3)c2c1,28µM
Cc1ccccc1-c1nc(N2CCOCC2)cc2c1CN(Cc1cnn(C)c1)C2=O,40µM
CN1[C@@H](c2ccc(Cl)cc2)[C@@H](C(=O)NCCc2cnc[nH]2)C[C@@]1(C)C(=O)O,n
Cn1cc(-c2cc(=O)c3ccnc(NCc4ccc5c(c4)OCO5)c3o2)cn1,31.6µM
O=C(c1cnccn1)N(Cc1ccccc1)c1ccccc1,n
COc1cccc(C(=O)N2CCC(N3C[C@H](O)C[C@H]3C(=O)NCc3cc(F)cc(F)c3)CC2)c1,n
O=C(c1cc(-c2ccc(F)cc2)nc2ccccc12)N1CCC(Cc2nncn2CC2CC2)CC1,28µM
O=c1n(-c2cccc(Cl)c2)nc2n1CCN(Cc1cccc3ccccc13)C2,n
Cc1cc(CNC(=O)C(C)Cn2nc(C)nc2C)c2[nH]c(-c3ccccc3)c(C)c2c1 (stereo unspecified),n
COc1ccccc1OC(C)C(=O)c1ccc(C)cc1 (stereo unspecified),n
COCCCNC(=O)c1cc(C2CC2)nc2c1c(C1CCCN1)nn2-c1ccccc1 (stereo unspecified),n
COc1cccc(CC2(CO)CCCN(c3ccc(-c4nccn4C)nn3)C2)c1 (stereo unspecified),20µM
O=C(N[C@H]1CO[C@H]2[C@@H]1OC[C@@H]2Nc1nccc(-c2cccs2)n1)c1ccccc1,35µM
CC1Sc2ccc(C(=O)NOCc3ccccc3)cc2NC1=O (stereo unspecified),n
COc1ccc(NC(=O)c2cc(NC(=O)C3CCC3)cc3nc(C)ccc23)cc1,25µM
Cc1cn2nc(C(=O)N3CCC(C(=O)NC4CCCCCC4)CC3)cc2c(=O)[nH]1,n
COCCN1C(=O)CS(=O)(=O)C12CCN(C(=O)c1cccc(OC)c1C)CC2,n
